Compound activity deposited in PubChem BioAssay by National Center for Advancing Translational Sciences (NCATS).
ALOX15B inhib: qHTS Assay for Inhibitors of 15-hLO-2 (15-human lipoxygenase 2); Potency, µM (titrated, usually from 57.1 µM), for the others: top-dose activity change, negative = inhibition, usual class: inhibitors; Polyunsaturated fatty acid lipoxygenase ALOX15B (Homo sapiens), O15296; 110,000 compounds, 0.56% hits; AID 881, 2007; purified 15hLO-2, xylenol orange hydroperoxide absorbance; note: potency is the fitted concentration of half-maximal effect; nearly all actives have a fitted effect of over 60% in size
Target sequence (O15296 whole entry, looked up): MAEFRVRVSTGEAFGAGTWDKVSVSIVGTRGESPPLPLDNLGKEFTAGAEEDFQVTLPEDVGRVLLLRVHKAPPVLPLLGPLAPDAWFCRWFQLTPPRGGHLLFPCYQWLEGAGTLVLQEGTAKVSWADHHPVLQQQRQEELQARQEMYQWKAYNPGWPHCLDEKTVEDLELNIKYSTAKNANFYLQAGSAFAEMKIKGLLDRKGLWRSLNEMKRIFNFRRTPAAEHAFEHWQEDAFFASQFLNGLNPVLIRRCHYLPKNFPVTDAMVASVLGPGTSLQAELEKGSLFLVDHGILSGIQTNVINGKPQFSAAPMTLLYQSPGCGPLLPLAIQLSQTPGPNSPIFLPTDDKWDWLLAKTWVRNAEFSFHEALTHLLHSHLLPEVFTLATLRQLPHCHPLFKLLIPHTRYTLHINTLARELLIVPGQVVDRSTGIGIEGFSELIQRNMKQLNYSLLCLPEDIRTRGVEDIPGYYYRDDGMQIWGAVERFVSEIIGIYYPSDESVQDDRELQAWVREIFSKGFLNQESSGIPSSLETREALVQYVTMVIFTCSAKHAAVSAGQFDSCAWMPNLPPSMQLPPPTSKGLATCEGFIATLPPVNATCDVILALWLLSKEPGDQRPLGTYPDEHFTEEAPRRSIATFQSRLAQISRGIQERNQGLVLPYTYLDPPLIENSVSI
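Enzyme 50 nM, AA 45 uM, 25 mM Hepes pH 7.5 + 0.01% Triton X-100; cpd preinc 15 min RT, rxn 90 min RT; stop/detect with 200 uM XO + 300 uM Fe(II) in 50 mM H2SO4, 30 min; A573/A405.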
IMPase cell inh: qHTS Assay for Identifying the Cell-Membrane Permeable IMPase Inhibitors. Inositol monophosphatase 1 (Rattus norvegicus), P97697. CHO-M1 cells, IP1 accumulation, HTRF TR-FRET ratio. inhibition (IP1 accumulation), % at 46.1 µM. 120,000 tested, under 10 active; active = well fitted curve in the direction sought with a large enough effect in the signal ratio, not every such curve was filed as active; inconclusive = small, poorly fitted or top-dose-only effect, or a change in a side signal; inactive = no such curve, though single readings can be large or run the other way; the % refers to the signal ratio;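 note: cells stimulated with carbachol in lithium chloride buffer; plate controls were DMSO basal wells for no effect and reference inhibitor wells for full effect; higher means more IMPase inhibition seen as more IP1 and lower FRET ratio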
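Measured: the HTRF emission ratio (665/620 nm) plus the 620 nm donor channel, each fitted to the Hill equation to give AC50. Cells were CHO-M1 given compounds up to 46 uM and a 30 min carbachol stimulation at 37C.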
12-hLO inh: qHTS Assay for Inhibitors of 12-hLO (12-human lipoxygenase); Polyunsaturated fatty acid lipoxygenase ALOX12 (Homo sapiens), P18054; purified 12-hLO, xylenol orange hydroperoxide absorbance; Potency, µM (titrated, usually from 57.1 µM), without a hit: at the highest dose activity change, negative = inhibition, hits mostly inhibitors; 150,000 compounds, 0.12% hits; AID 1452, 2008; note: potency is the fitted concentration of half-maximal effect; nearly all actives have a fitted effect of over 55% in size
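Xylenol orange chromogenic assay: hydroperoxide from 12hLO oxidises Fe(II), giving red-shifted Fe(III)-XO absorbance. Conditions: 150 nM enzyme, 40 uM arachidonic acid, 25 mM Hepes pH 7.0, 0.01% Triton X-100, 30 min, room temperature.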
PNC assembly inh: High Content Assay for Compounds that inhibit the Assembly of the Perinucleolar Compartment | 140,000 compounds, 3.1% hits | AID 2417, 2010 | activity change (PNC), negative = inhibition, % at 10 µM | PC3M PTB-GFP, PNC prevalence imaging, 16 h; active compounds read low;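 active = readout at or below -70, meaning at least 70% loss of cells showing the perinucleolar compartment, a nuclear body marking cancer cells; inconclusive = readout between -30 and a set limit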;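 note: plate controls were DMSO wells for no effect and camptothecin positive control wells for full effect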
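Read-out is percentage of cells bearing a perinucleolar compartment, from automated 20x imaging of fixed, Hoechst-stained PC3M PTB-GFP cells. Cells were seeded 4 h, then exposed 16 h to compound (23 nl of library stock) in duplicate plates.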
Numbers without * were called inactive; ? = inconclusive; . = no result given; [ ] = remark or other dose. Compounds with a hit are over-represented: about 3% of the library has one in this group of screens. Unless noted, calls come from the whole dose curve; as a rule, active = well fitted curve in the direction sought with a large enough effect; inconclusive = small, poorly fitted or top-dose-only effect, or another doubt; inactive = no such curve, though single readings can be large; an effect the other way counts as inactive or inconclusive. Unless noted, % is set by controls: 0 for no effect and ±100 for the full control effect.

SMILES	ALOX15B inhib	IMPase cell inh	12-hLO inh	PNC assembly inh
C=CCN1C(c2ccccc2)=CS/C1=C(/C#N)c1nnc(N2CCOCC2)n1-c1ccccc1	.	.	-1%	-3
C/C(Cl)=C\CNC(C)c1ccccc1 (configuration not stated)	7%	4	0%	-8
Cc1nc(CCN2C(=O)c3ccccc3C2=O)cs1	7%	-6	1%	-111*
CCOc1cc(OCC)cc(C(=O)Nc2cccnc2)c1	-3%	-13	-5%	-91*
O=C(O)c1ccc(C(=O)O)c(C(=O)O)c1.[NH-][C@@H]1CCCC[C@@H]1[NH-].[Pt]	6%[11.4 µM]	.	1%[11.4 µM]	.
CCOC(=O)c1ccc(NC(=S)NCCC2=CCCCC2)cc1	.	5	25µM*	-10
N#CC1=C2SCN(c3ccccc3)CN2C(=O)CC1c1c(Cl)cccc1Cl (configuration not stated)	7.9µM*	4	28µM*	34
Cc1ccccc1NC(=O)/C(C#N)=C\c1ccsc1	.	.	-1%	48
COC(=O)C1=C(C(=O)OC)[C@@H]2N(C)c3ccc(OC)cc3[C@@]23C[C@@H](C(=O)OC)N(C(C)=O)C3=N1	.	.	3%[11.4 µM]	.
Cc1cc(C(=O)Nc2nnc(C3CCCCC3)s2)no1	-4%	5	0%	-27
CS(=O)(=O)N(Cc1ccccc1)c1ccc(C(=O)Nc2cccnc2)cc1	.	-2	1%	-100*
CNC(=O)[C@@H]1O[C@@H](n2cnc3c(N)ncnc32)[C@@H](O)[C@H]1O	-5%	-9	1%	.
COC(=O)[C@@]1(Cc2ccc(F)cc2)[C@H]2c3cc(C(=O)N4CCCC4)n(CCc4ccccn4)c3C[C@H]2CN1C(=O)c1ccccc1	19%	.	-1%	-97*
CCOC(=O)c1ccc(N2Cc3ccccc3C2=N)cc1	12%	19	7%	?
C[C@H]1Cc2c(-c3ccccc3)nc3c(c2CO1)CN(S(=O)(=O)c1ccc2c(c1)OCCN2C)CC3	.	.	6%[11.4 µM]	.
COc1ccc(-c2cc(C(=O)OCC(=O)Nc3cc(C)on3)c3ccccc3n2)cc1OC	?	-1	-4%	26
O=c1[nH]c2cc3c(cc2cc1C(c1nnnn1CC1CCCO1)N1CCCC1)OCO3 (configuration not stated)	-3%	-7	4%	12
CCCc1cc(=O)n2[nH]c(-c3ccc(Br)cc3)cc2n1	.	-6	6%	-100*
O=C(NNC1=NCCC1)c1cccc(S(=O)(=O)N2CCCC2)c1	.	.	0%	-107*
CC(=O)c1sc(N/N=C\c2cccc(Br)c2)nc1C	.	.	-17%	-85*
Cc1cccc(N2C(=O)c3cccc4c(N(C)CCO)ccc(c34)C2=O)c1	-7%	10	-6%	14
CCCCSc1nnc(NC(=O)CCc2ccccc2)s1	-3%	-1	3%	-81*
CCNc1ccc2noc3c2c1C(=O)c1ccccc1-3	.	2	-7%	-100*
O=C(CNCC1CCCO1)Nc1ccccc1N1CCOCC1 (configuration not stated)	-12%	2	-5%	-86*
CCOC(=O)N1CCN(c2cc3[nH]c(=S)[nH]c3cc2F)CC1	-22%	-7	-4%	-91*
SMILES	ALOX15B inhib	IMPase cell inh	12-hLO inh	PNC assembly inh
O=C(Nc1ccncc1)c1cccs1	-2%	6	3%	35
CC1CC(C)CN(CCOc2ccccc2-c2ccccc2)C1 (configuration not stated)	.	.	0%	?
CC(C)C(=O)Nc1cccc(-c2cnc3ccccc3n2)c1	8%	-7	-4%	-96*
O=C1CC(N2CCC(O)CC2)C(=O)N1c1ccc(Br)cc1 (configuration not stated)	-8%	-3	-17%	11
O=C(NCCO)C(=O)NCC1OCCCN1S(=O)(=O)c1cccs1 (configuration not stated)	.	.	-1%	-80*
CCOc1cc(NC(=O)C2CCCCC2)c(OCC)cc1NC(=O)c1ccco1	2%	3	0%	-14
O=C(NC(=S)Nc1ccc(N2CCCCC2)c(Cl)c1)c1ccc2c(c1)OCCO2	10µM*	7	?	?
Cc1cc(N2CCC(C)CC2)nc(-n2nc(C)cc2C)n1	35%	-3	1%	-96*
COc1ccc(NC(=O)Cn2nnc(-c3ccccc3NC(=O)C3CC3)n2)cc1	-18%	17	-10%	-104*
O=[N+]([O-])c1ccc(Cl)c(C2Nc3cccc4cccc(c34)N2)c1	13µM*	6	?	132
O=C1C=CC2=C3c4cc(O)c(O)cc4C[C@]3(O)COC2=C1	-23%	.	-20%	.
CCOc1ccc(OCC)c(NC(=O)CSc2nnnn2CC)c1	.	4	-2%	121
CCOC(=O)c1c(NC(=O)c2c(-c3ccccc3)noc2C)sc(C)c1-c1ccccc1	4%	-9	-4%	-103*
CS(=O)(=O)N(CC(=O)N1CCN(c2ccccc2F)CC1)C1CCCCC1	.	5	12%	-88*
CCN1CCN(C(=O)N[C@H](C(=O)N[C@@H]2C(=O)N3C(C(=O)O)=C(CSc4nnnn4C)CS[C@@H]23)c2ccc(O)cc2)C(=O)C1=O	4%[25.6 µM]	-2[20.6 µM]	-3%[25.6 µM]	.
O=C(O)[C@@H](O)c1ccc(F)cc1	-2%[11.4 µM]	.	-7%[11.4 µM]	.
COc1ccccc1OCC(=O)c1[nH]c(C)c(C(C)=O)c1C	.	9	-9%	22
CC(=O)c1cc(Cc2csc(C(C)=O)c2)cs1	4%	-7	-4%	-100*
COc1ccccc1NC(=O)CNC(=O)c1ccccc1C	5%	4	11%	-108*
CCCc1nn(C)c(C(=O)Nc2cccc(Cl)c2)c1Cl	.	.	-3%	83
O=C(NCCc1ccccc1)C1CCC(CNc2c(N3CCCCC3)c(=O)c2=O)CC1 (configuration not stated)	.	.	0%	63
Cc1ccc(-c2noc(CN(C(=O)Cc3ccccc3)C(C)C)n2)cc1	6%	11	-4%	-81*
O=C(OCCN1CCOCC1)c1ccc(OCCN2CCOCC2)cc1	0%	-4	4%	-85*
CC(=O)c1c(C)[nH]c(C(=O)COc2cc(C)ccc2C(C)C)c1C	2%	15	-5%	-86*
Clc1ccc(Cl)c(OCCCCNCc2ccccc2)c1	.	.	-7%	23
COCCn1c(SCC(=O)Nc2ccc(C)cc2C)nc2c(oc3ccccc32)c1=O	.	.	-2%	-107*
C=CCOc1ccc2cccc(/C=N/NC(=O)c3cc4cc([N+](=O)[O-])ccc4s3)c2c1	10µM*	6	0%	?
